Results from ChEMBL document CHEMBL3988442, “University of Dundee, Small-Polar-MMV Screening Library” (2021).
The whole screen tested about 48,000 compounds, of which about 13,000 (27%) showed an effect of 50% or more. The list shows a part of the results.

Tested on: Wolbachia pipientis
Experiment: Anti-Wolbachia Cell-Based Screen
Type: functional
Set-up: scale not given: in the data most compounds retested in dose-response had high values
Conditions: 5 µM

Row | Structure (SMILES) | Percent Effect [%]
1 | Cc1ccc2c(c1)nc1n2[C@@H](CNC(=O)c2cncnc2)COC1 | -17.88
2 | COc1ccc(S(=O)(=O)NC2(CC(N)=O)CCC2)cc1 | 1.65
3 | O=C(NCCN1CCOC1=O)c1cnc(-c2cccnc2)nc1 | 103
4 | CC1CCN(CCNC(=O)C2CCN(C(=O)C(C)(C)C)CC2)CC1 | 2.038
5 | CN1CCC(c2cncc(C(=O)NCc3ccc(F)cc3)n2)CC1 | 172.3
6 | Cc1cnc(N2CC[C@H]3[C@@H]2CCC(=O)N3c2ccccc2)nc1.O=C(O)C(F)(F)F | 112.6
7 | Cc1cc(CNC(=O)N2CCN(c3nc(C)c(C)s3)CC2)no1 | -6.921
8 | CS(=O)(=O)NCCNc1ncnc2cccc(F)c12 | 8.452
9 | CC(C)N(Cc1ccccc1)Cc1nnsc1Cl | 2.332
10 | Clc1snnc1CN1CCCCC1Cn1cncn1 (centres undefined) | -4.6
11 | Cn1cc(CN2CCCC(Cn3cc(CCCO)nn3)C2)cn1 (centres undefined) | -7.109
12 | COc1ccccc1C1(C(=O)N2CCN(CC(C)O)CC2)CC1 (centres undefined) | -12.51
13 | COC(=O)C(NC(=O)c1ccc(N(C)C)nc1)c1ccccc1 (centres undefined) | 15.6
14 | COCCn1c2c(ccc1=O)CCN(C(=O)CC1CC1)CC2 | 117
15 | COCCC(=O)N[C@H]1CN(c2nc(C)c3c(n2)CCCC3)C[C@@H]1C1CC1 | 40.93
16 | Cc1nc(C2CCNCC2)cc(N2CCOc3ccccc3C2)n1 | -3.992
17 | CC(C)CN1CCC(C(=O)Nc2cc(C(F)(F)F)c[nH]c2=O)CC1 | -2.2
18 | COc1c(C)cnc(CNC(=O)CCc2nc3ccccc3[nH]2)c1C | 4.531
19 | Cc1ccc(S(=O)(=O)N2CCOc3ccccc32)cc1C(=O)O | -0.06219
20 | CCc1nc(C2CCCN(C(=O)c3ccc4[nH]cnc4c3)C2)no1 (centres undefined) | 87.55
21 | CCc1nc(CNC(=O)c2ccc(C(C)N3CCCCC3)o2)cc(=O)[nH]1 (centres undefined) | -0.08952
22 | COc1ncc(Cl)c(NCc2ccc(C(=O)N(C)C)cc2)n1 | -9.459
23 | Cc1cc(NC(=O)CCNC(C)(C)c2nc(C)c(C)s2)no1 | -5.204

Row | Structure (SMILES) | Percent Effect [%]
24 | COCCCC(=O)N1CCC(Nc2cccnn2)CC1 | 100.5
25 | CCOCC(=O)NC1(c2cccc(Cl)c2)CC1 | -6.24
26 | CC(c1ncc(C(C)(C)C)o1)N1CCN(Cc2ccncc2)CC1 (centres undefined) | -8.967
27 | Cn1ccc(C(=O)N2CCC(Cc3cnc4[nH]ccc4c3)CC2)n1 | -9.979
28 | Cn1nccc1-c1nnn2c1COCC(CNCC1CC1)C2.O=C(O)C(F)(F)F.O=C(O)C(F)(F)F (centres undefined) | 95.94
29 | CCOC(=O)C1CN(C(=O)C2CCOCC2)Cc2ncn(CC)c21 (centres undefined) | 3.509
30 | Cc1cccc(CN(Cc2ccc(C)o2)C2CC(C)(C)NC(C)(C)C2)n1.O=C(O)CC(O)(CC(=O)O)C(=O)O | -13.89
31 | Cn1ncc2c(NCCCOc3cccnc3)nc(C3CCCC3)nc21 | 15.74
32 | CC(C)N1CCC(c2ccnc3c(C(=O)N4CCCC4)ncn23)CC1 | -18.47
33 | CC(=O)N1CC(=O)N(c2ccccc2)CC12CCN(Cc1ccoc1)C2.O=C(O)C(F)(F)F (centres undefined) | 103.1
34 | COc1cccc2cc(CNCc3ccnc(N(C)C)c3)oc12 | 97.53
35 | CCNC(=O)C1CCN(c2nc(-c3ccco3)nc3c2CCNCC3)C1 (centres undefined) | 5.847
36 | CCCc1nnc(N2CCC(C3CCN(C)CC3)CC2)o1 | -0.3277
37 | CNC(=O)c1ccc(-c2ccc(CNS(=O)(=O)N(C)C)cc2)nc1C | 96.06
38 | Cc1cccc(C2(CNC(=O)C(C)NC(N)=O)CCCC2)c1 (centres undefined) | -11.64
39 | Cc1csc(CN(CC2CCCO2)C(=O)c2ccc(C)nc2C)n1 (centres undefined) | -5.335
40 | CC(CC(=O)NCCS(N)(=O)=O)C1CCCCC1 (centres undefined) | 93.71
41 | O=C(NCCNc1ncccn1)N(Cc1ccc(F)cc1F)C1CC1 | -5.455
42 | COCCn1cnc2ccc(NC(=O)C3CC3)cc2c1=O | 108.4
43 | COC(=O)c1cccc(CN(C)Cc2ncnn2C)c1C#N | -234
44 | CCCN1CCc2[nH]nc(C(=O)N3CCNC(=O)C3)c2C1.O=C(O)C(F)(F)F.O=C(O)C(F)(F)F | -12.08
45 | CN(C)C(=O)N1CCN(Cc2cnc(-c3ccsc3)s2)CC1 | -2.871
46 | CC(O)CN1CCN(Cc2coc(-c3ccc(Cl)cc3)n2)CC1 (centres undefined) | 105.9

Row | Structure (SMILES) | Percent Effect [%]
47 | Cc1nc(C)n(CC2CN(Cc3cccc4c3OCCO4)CCO2)n1 (centres undefined) | -0.04658
48 | COCCN(CC(N)=O)CC1CCCN(C2Cc3ccccc3C2)C1 (centres undefined) | -0.9874
49 | CN(C)C(=O)CS(=O)(=O)Cc1ccn(-c2cccc(F)c2)n1 | 3.991
50 | N#Cc1ncn(CC(=O)Nc2cc(Cl)ccc2F)n1 | -2.838
51 | CCn1c(N)nc2cc(C(=O)N3CCN(c4nccs4)CC3)cnc21 | 5.725
52 | OCC1CCCN1c1cc(NCCNc2ccccn2)ncn1 (centres undefined) | 1.6
53 | O=C(Cc1ccccc1C(F)(F)F)N1CCC2(CC1)OCCCC2O (centres undefined) | 121.4
54 | CC(C)N1CCC(c2nnc(CN3CCCC3)n2C2CC2)CC1 | -3.352
55 | Cc1cccc(C(=O)N2CCCC2c2c(C)n[nH]c2C)c1 (centres undefined) | 0.2093
56 | COCCN1C[C@H]2CN(C(=O)NC(C)C)CCN2C1=O | -4.801
57 | O=C1NCc2ccccc2CC12CCN(Cc1ccccc1Cl)CC2 | 119.1
58 | Cc1ncc(C(=O)NCCOc2ccccc2F)c(C)n1 | -10.65
59 | COC(=O)NCCCC(=O)NCC1(c2cccc(Cl)c2)CC1 | -5.013
60 | CC(CC#N)N(C)Cc1ccc(F)cc1C#N (centres undefined) | 3.658
61 | CC(C)CN1CCN(C(=O)Nc2cc(C(F)(F)F)c[nH]c2=O)CC1 | -8.263
62 | CCSc1cc(C(=O)N(C(C)C)C2CC2)ccn1 | -12.03
63 | CNc1nc(C)cc(N2CCC(C(=O)O)(n3ccc(C(C)C)n3)CC2)n1 | -25.68
64 | CCc1nccn1C1CCCN(C(=O)c2cncn2-c2ccccc2)C1 (centres undefined) | -5.728
65 | CCOC(=O)c1sc(NC(=O)C(C)C)c(C#N)c1C | 157.4
66 | CN(c1ccc(F)c(F)c1)S(=O)(=O)c1cc2c(c(C(=O)O)c1)OCCO2 | -16.04
67 | Cc1c(C(=O)N[C@@H]2CC[C@@H](N3CCCC3)[C@@H]2O)[nH]c2ccc(F)cc12 | 79.42
68 | O[C@@H]1C[C@@H](c2nc(-c3ccc(F)cc3)no2)N(C2CCOCC2)C1 | -13.07
69 | COc1ccc2c(ccn2CC(=O)N2CCCC2Cn2cccn2)c1 (centres undefined) | 2.808
